# Test results published in PubChem BioAssay (NCATS).
# The source made the active and inactive calls. The call rests on the fitted dose curve; in most records, active means well fitted curve in the direction sought with a large enough effect; inactive means no such curve, though single readings can be large or run the other way.
# Target: Alpha-galactosidase A (Homo sapiens) (UniProt P06280)
# Assay: Counterscreen for Glucocerebrosidase Inhibitors: qHTS Assay for Human alpha-Galactosidase at pH 4.5 (AID 992); further: 0% is about no effect
# Settings: purified enzyme, fluorogenic substrate; series mostly up to 76.9 µM; activity change, negative = inhibition: at the top concentration
# Summary of the method: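 Quantitative HTS: compounds tested from 0.7 nM up to 77 uM against 2 nM enzyme with 80 uM 4-MU alpha-D-galactopyranoside. The 20 min room-temperature reaction is stopped with 1M NaOH/1M glycine, pH 10.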
# Sequence of Alpha-galactosidase A (Homo sapiens) (P06280 whole entry, looked up): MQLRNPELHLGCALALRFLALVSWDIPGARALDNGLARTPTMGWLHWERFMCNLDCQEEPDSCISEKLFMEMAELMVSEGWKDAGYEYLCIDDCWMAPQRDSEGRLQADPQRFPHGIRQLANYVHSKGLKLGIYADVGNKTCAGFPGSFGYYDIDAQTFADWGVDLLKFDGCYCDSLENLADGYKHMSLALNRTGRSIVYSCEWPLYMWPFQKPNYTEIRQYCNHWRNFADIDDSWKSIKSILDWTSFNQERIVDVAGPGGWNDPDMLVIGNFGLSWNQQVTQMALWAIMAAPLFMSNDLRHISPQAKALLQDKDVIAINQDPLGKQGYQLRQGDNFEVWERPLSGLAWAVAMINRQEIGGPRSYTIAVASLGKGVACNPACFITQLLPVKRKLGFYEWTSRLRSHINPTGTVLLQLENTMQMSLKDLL
SMILES,"activity change, negative = inhibition",outcome
Cc1nc2c([nH]1)c(=O)n(C)c(=O)n2Cc1ccco1,2.17% (inactive),
OCCN1CCN(CCCN2c3ccccc3C=Cc3ccccc32)CC1,,inactive
CCN1CCc2nc(N)oc2CC1,-1.77% (inactive),
Cc1ccc(=O)n(-c2ccccc2)c1,-0.325% (inactive),
O=C(O)CN(CCN(CC(=O)O)CC(=O)O)CCN(CC(=O)O)CC(=O)O,-1.52% (inactive),
CN(C)C(=O)Oc1cccc([N+](C)(C)C)c1,0.564% (inactive),
CCNC(=O)N1CCN(CCCC(c2ccc(F)cc2)c2ccc(F)cc2)CC1,-3.18% (inactive),
CN(C)C(=O)Oc1ccc[n+](C)c1,-1.3% (inactive),
Cc1scc2c1N(C(=O)CN1CCN(C)CC1)c1ccccc1NC2=O,-3.23% (inactive),
CCCN(CCC)CCc1cccc2c1CC(=O)N2,-1.97% (inactive),
c1cc(CN2CCCCC2)cc(OCCCNc2nc3ccccc3s2)c1,-10.3% (inactive),
CCc1cccc(N(C)C(N)=Nc2cccc3ccccc23)c1,-7.33% (inactive),
CC(C)NNC(=O)c1ccncc1,-1.85% (inactive),
CN(C)CCCN1c2ccccc2Sc2ccc(C(F)(F)F)cc21,-0.314% (inactive),
O=C1CC2(CCCC2)CC(=O)N1CCCCN1CCN(c2ncccn2)CC1,-0.44% (inactive),
C[C@]12CCC(=O)C=C1CC[C@@H]1[C@@H]2C(=O)C[C@@]2(C)[C@H]1CC[C@]2(O)C(=O)CO,-0.888% (inactive),

SMILES,"activity change, negative = inhibition",outcome
O=C(CCCN1CCC(O)(c2cccc(C(F)(F)F)c2)CC1)c1ccc(F)cc1,-5.75% (inactive),
CN(C)CCOC(=O)COc1ccc(Cl)cc1,2.74% (inactive),
NCCCNCCSP(=O)(O)O,-1.47% (inactive),
CNCCCN1c2ccccc2CCc2ccccc21,-1.63% (inactive),
Brc1c(NC2=NCCN2)ccc2nccnc12,-2.73% (inactive),
CCCCNc1c(C(=O)OCC)c(C)nc2c1cnn2CC,-3.65% (inactive),
CCO/C([O-])=N/c1c[n+](N2CCOCC2)no1,-1.57% (inactive),
Cc1nc2sccn2c(=O)c1CCN1CCC(=C(c2ccc(F)cc2)c2ccc(F)cc2)CC1,-9.62% (inactive),
CC(=O)Oc1cc(C(C)C)c(OCCN(C)C)cc1C,-1.13% (inactive),
CN(C)CCN(Cc1cccs1)c1ccccn1,-1.32% (inactive),
CCN(CC)CCNC(=O)c1ccc(NC(C)=O)cc1,-2.06% (inactive),
C[C@]12CCC(=O)C=C1CC[C@@H]1[C@@H]2CC[C@@]2(C)[C@H]1CC[C@]2(O)C(=O)CO,2.41% (inactive),
CC(C)[N+](C)(CCOC(=O)C1c2ccccc2Oc2ccccc21)C(C)C,1.42% (inactive),
CCCC(C(=O)OCCN(CC)CC)(c1ccccc1)c1ccccc1,-6.32% (inactive),
CCN(CC)CCNC(=O)c1cc(S(C)(=O)=O)ccc1OC,-0.33% (inactive),
CSc1ccc(C(=O)c2[nH]c(=O)[nH]c2C)cc1,-9.36% (inactive),
